From the supplement of paper PMC13380429

Tested on: Vero E6 infected with SARS-CoV-2
Assay: inhibition of SARS-CoV-2 cytopathic effect; higher = more antiviral protection, active = above 15
Conditions: 48 h

Measured: inhibition of SARS-CoV-2 cytopathic effect

c1ccc(CN(CC2=NCCN2)c2ccccc2)cc1 [antazoline]
inactive: 1 nM -3.99% | 8.33 nM -2.45% | 100 nM -2.58% | 833.33 nM -1.01% | 10000 nM -3.78%

CCCCN(CCCC)C(=O)CN1C[C@H](c2ccc3c(c2)OCO3)[C@@H](C(=O)O)[C@@H]1c1ccc(OC)cc1 [atrasentan]
inactive: 1 nM 0.53% | 8.33 nM 1.72% | 100 nM 1.15% | 833.33 nM 2.37% | 10000 nM 1.46%

COC(=O)C(Cc1ccc(OCCn2c(=O)sc3cc(C(=O)c4ccccc4)ccc32)cc1)C(=O)OC
inactive: 1 nM -0.38% | 8.33 nM 2.25% | 100 nM -1.78% | 833.33 nM -1.22% | 10000 nM 0.02%

C=C[C@H]1CN2CC[C@H]1C[C@H]2[C@H](O)c1ccnc2ccccc12 [cinchonidine]
inactive: 1 nM -0.165% | 8.33 nM 2.44% | 100 nM 2.67% | 833.33 nM 3.6% | 10000 nM 2.49%

NCCCC[C@H](NC(=O)[C@@H](Cc1cc(Br)c(O)c(Br)c1)NC(=O)N1CCC(N2Cc3ccccc3NC2=O)CC1)C(=O)N1CCN(c2ccncc2)CC1
inactive: 1 nM 0.88% | 8.33 nM 0.87% | 100 nM 2.08% | 833.33 nM -1.34% | 10000 nM 0.72%

CN1C(=O)CC[C@H]1c1cccnc1 [cotinine]
inactive: 1 nM -0.33% | 8.33 nM -1.5% | 100 nM -0.09% | 833.33 nM 0.39% | 10000 nM 0.17%

CC[C@@H](C)Nc1cc(C(=O)N[C@H]2C[C@H]3CC[C@@H](C2)N3c2ccc(C(=O)C3CC3)cn2)c(C)cc1C(N)=O
inactive: 1 nM 1.52% | 8.33 nM 1.25% | 100 nM -3.63% | 833.33 nM 2.73% | 10000 nM 1.28%

CC1Sc2c(C(=O)O)c(=O)c3cc(F)c(N4CCNCC4)cc3n21 (stereo not given) [ulifloxacin]
inactive: 1 nM -1.7% | 8.33 nM -1.36% | 100 nM -3.62% | 833.33 nM 1.61% | 10000 nM -0.79%

C=CCC1(CC(C)C)C(=O)NC(=O)NC1=O [butalbital]
inactive: 1 nM -0.15% | 8.33 nM 4.37% | 100 nM 2.7% | 833.33 nM 1.69% | 10000 nM 1.37%

Cc1nc2ccccc2c(-c2ccc3c4c(ccnc24)CCO3)c1[C@H](OC(C)(C)C)C(=O)O
inactive: 1 nM -1.93% | 8.33 nM -2.73% | 100 nM -4.38% | 833.33 nM -4.78% | 10000 nM -3.59%

CCOC(=O)[C@H](CCc1ccccc1)N[C@@H](C)C(=O)N(CC(=O)O)C1Cc2ccccc2C1 [delapril]
inactive: 1 nM -1.82% | 8.33 nM 0.71% | 100 nM 2.57% | 833.33 nM 2.28% | 10000 nM -1.55%

O=C(C=Cc1ccccc1)NC(NC(=S)Nc1ccc(Cl)cc1)C(Cl)(Cl)Cl (stereo not given)
inactive: 1 nM 0.51% | 8.33 nM 0.81% | 100 nM -4.17% | 833.33 nM -1.91% | 10000 nM -5.67%

CCOCOC[C@H](C[C@H](C)C(=O)NO)NC(=O)c1ccc(Oc2ccccc2)cc1
inactive: 1 nM 4.15% | 8.33 nM 13.5% | 100 nM 5.33% | 833.33 nM -3.29% | 10000 nM -6.18%

CN(CCOc1ccc(NS(C)(=O)=O)cc1)CCc1ccc(NS(C)(=O)=O)cc1 [dofetilide]
inactive: 1 nM -2.98% | 8.33 nM -1.43% | 100 nM -1.55% | 833.33 nM -0.28% | 10000 nM -0.36%

O=c1cc[nH]c(=O)[nH]1 [uracil]
inactive: 1 nM -0.48% | 8.33 nM 2.2% | 100 nM 2.09% | 833.33 nM 1.66% | 10000 nM -2.12%

CC(C)=CCC/C(C)=C/CC/C(C)=C/CSc1ccccc1C(N)=O [farnesyl-thiosalicylic-acid-amide]
inactive: 1 nM -1.77% | 8.33 nM -2.42% | 100 nM -3.06% | 833.33 nM -5.68% | 10000 nM -2.46%

CCOC(=O)C1=C[C@]2(CC)CCCN3CCc4c(n1c1ccccc41)[C@@H]32 [vinpocetine]
inactive: 1 nM -3.18% | 8.33 nM 0.85% | 100 nM 4.53% | 833.33 nM 1.98% | 10000 nM -1.06%

O=C(Oc1ccc(Br)cc1)N1CCN2CCC1CC2
inactive: 1 nM 1.3% | 8.33 nM 1.31% | 100 nM 4.76% | 833.33 nM 1.51% | 10000 nM 0.59%
